# Assay results: publication PMC10726135, “HNF4α isoforms regulate the circadian balance between carbohydrate and lipid metabolism in the liver”
# The full ranking holds about 18,000 sequences; the median of “log2 normalized intensity” is about 0.39, and the highest 2% start at about 6.6. The list comes from a sample in which the highest values are over-represented; it also holds similar and randomly drawn sequences.
# Molecular target: T1, HNF4alpha2 (COS-7 nuclear extract) (Homo sapiens, UniProt P41235 1-474)
# T1 sequence: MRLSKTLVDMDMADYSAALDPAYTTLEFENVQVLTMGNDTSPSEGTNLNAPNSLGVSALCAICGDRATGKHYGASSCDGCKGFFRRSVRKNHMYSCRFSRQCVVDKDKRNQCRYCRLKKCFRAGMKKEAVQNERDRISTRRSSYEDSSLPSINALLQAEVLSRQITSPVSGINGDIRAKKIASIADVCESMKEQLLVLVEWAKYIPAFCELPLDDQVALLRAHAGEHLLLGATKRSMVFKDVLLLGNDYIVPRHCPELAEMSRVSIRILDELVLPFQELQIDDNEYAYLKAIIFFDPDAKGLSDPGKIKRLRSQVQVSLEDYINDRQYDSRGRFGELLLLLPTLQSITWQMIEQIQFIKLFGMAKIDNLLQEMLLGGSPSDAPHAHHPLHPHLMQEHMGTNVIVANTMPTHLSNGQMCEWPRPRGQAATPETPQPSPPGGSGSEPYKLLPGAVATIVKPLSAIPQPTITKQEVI
# Assay: protein-binding microarray; COS-7 nuclear extract on double-stranded Agilent 4x180k PBM; binding buffer, salt, pH and temperature not given in the material; high values mean tight binding
# Details: chain copies: 2; label: 3' end of strand 1 on the slide; dsDNA, one strand shown
# Method in brief: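 Using CaPO4, COS-7 cells were transiently transfected with a human HNF4α isoform expression vector, and their nuclear extracts were applied to a custom Agilent SurePrint G3 4x180k double-stranded oligonucleotide array (~60 nt; ~44,000 test sequences in quadruplicate). Bound HNF4α was imaged at 2-µm resolution with an Agilent G2565CA scanner. Agilent software supplied the background-corrected, normalized gProcessedSignal that serves as the binding signal.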
row,Sequence,binding signal [log2 normalized intensity]
1,GCGGCTTCAGAGGCCAGCAGTGCTTTTCCCGCCTAGGGAGATTAGAGTATCGGTCGA,-0.963
2,TCTTTTTGCCACTAGGGGTCACTGTCACATGCCTAGGGAGATTAGAGTATCGGTCGA,2.7
3,ACTCCACATATTGTAGATAATACTGTGTCAGCCTAGGGAGATTAGAGTATCGGTCGA,0.275
4,CCTTGGCTGTGTGACTCACCTTTGCTCTGAGCCTAGGGAGATTAGAGTATCGGTCGA,3.71
5,GTGCTGACCTCCTGTCTCATCCTGTGACCAGCCTAGGGAGATTAGAGTATCGGTCGA,1.42
6,GATGAGTGACCTTTGACCTCAGAGAGCCGGGCCTAGGGAGATTAGAGTATCGGTCGA,9.56
7,GGAATGACCTTTGATATTTGTGCCTAGTGGGCCTAGGGAGATTAGAGTATCGGTCGA,4.8
8,GAGGAGTGGCCATGATGCCATCTGGTGAAGGCCTAGGGAGATTAGAGTATCGGTCGA,-0.987
9,CTGCTTTTATGACCTTTGACTGCAGAAGATGCCTAGGGAGATTAGAGTATCGGTCGA,5.27
10,AGTCTAACTTTGGACTTTTATGTTAAGATCGCCTAGGGAGATTAGAGTATCGGTCGA,2.25
11,GACCTTTGAACACCACAAGTTTGAACTGCAGCCTAGGGAGATTAGAGTATCGGTCGA,5.05
12,ATTCCAAAAAGCTTTTGTCATGACCTTCGCGCCTAGGGAGATTAGAGTATCGGTCGA,4.71
13,AAAGGGACTCATCTCCAAACGAGACTTTGGGCCTAGGGAGATTAGAGTATCGGTCGA,1.6
14,CCCAGGTCACCCACAACCTACCCTTTGCCCGCCTAGGGAGATTAGAGTATCGGTCGA,3.99
15,GCAGAGCAGTTTAGAGAAAGGGTCAAAGGTGCCTAGGGAGATTAGAGTATCGGTCGA,5.29
16,GGCAGATATGAAAGAGCCATGGACTGCTGAGCCTAGGGAGATTAGAGTATCGGTCGA,-0.302
17,GTTGCTTCCACCTATGAGTCTGTAAAGTCAGCCTAGGGAGATTAGAGTATCGGTCGA,0.468
18,ACCAGCGTAATTCTGGCTCTTTGAGTGGTTGCCTAGGGAGATTAGAGTATCGGTCGA,0.76
19,GACTGGAAGTTGCCCGAGCTGCCCTTTATCGCCTAGGGAGATTAGAGTATCGGTCGA,2.47
20,ACCAACCTGTCCAAAGGTCATCTGTCACTCGCCTAGGGAGATTAGAGTATCGGTCGA,5.7
21,GGTGGGCTGCTCCCAGTGCCCTTTGAACTCGCCTAGGGAGATTAGAGTATCGGTCGA,8.32
22,TGTCTCCAGAAATCAACCTTTGATCGTTTGGCCTAGGGAGATTAGAGTATCGGTCGA,5.83
23,GGACTGTGACCCCACCTCTCAGACAGAGCTGCCTAGGGAGATTAGAGTATCGGTCGA,2.75
24,TTCAATTTTTTTGTTGTTATCCATTTAAAAGCCTAGGGAGATTAGAGTATCGGTCGA,1.04
25,TGGGCTCCTGCCTTGGAGAAGTGAACTTTGGCCTAGGGAGATTAGAGTATCGGTCGA,4.34
26,TGCCTTATCTGGTTCAAAGGTCATTTCTGCGCCTAGGGAGATTAGAGTATCGGTCGA,6.58
27,AAGCAATGGCTACCAAGGAGTGGACTGTTCGCCTAGGGAGATTAGAGTATCGGTCGA,1.7
28,TCTGCAAACACCCCTCCCCCACACAGACAAGCCTAGGGAGATTAGAGTATCGGTCGA,5.01
